# Screens deposited in PubChem BioAssay by National Center for Advancing Translational Sciences (NCATS).
# AMA1-RON2 inh: qHTS for Inhibitors of AMA1-RON; Towards Development of Antimalarial Drug Lead: Primary Screen; Plasmodium falciparum AMA1 (3D7) - RON2 peptide interaction; AlphaScreen AMA1-biotinylated RON2 peptide binding; Potency, µM (series often up to 58.2 µM), for inactives: at the highest dose activity change, negative = inhibition, actives largely listed as inhibitors; 360,000 tested, 0.2% active; AID 720542, 2013;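 further: 0% = vehicle wells and -100% = peptide control; nearly all actives have a fitted effect of over 45% in size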
#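 AMA1 (3D7) with his tag at 25 nM final met compounds first, then biotinylated RON2 peptide at 25 nM; detection used donor plus acceptor beads, 10 µg/mL apiece, read by AlphaScreen after 30 min at room temperature.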
# HCV inh: qHTS Assay for Inhibitors of Hepatitis C Virus (HCV); Huh7.5.1 HCVcc-Cre infection, luciferase reporter, 44 h; Potency, µM (top dose mostly 41.8 µM), for inactives: at the top dose activity change, negative = inhibition, hits mostly inhibitors; 340,000 tested, 3.4% active
#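 A cell-based infection assay in which seeded cells (1,000 per well) receive test compound after 4 h, are inoculated with HCVcc-Cre at approximately 0.5 moi, and are incubated 44 h before luminescence detection.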
# Pf growth 96h: Primary qHTS for delayed death inhibitors of the malarial parasite plastid, 96 hour incubation. Potency, µM (top dose mostly 28.7 µM), without a hit: at the top dose activity change, negative = inhibition, usual class: inhibitors. 320,000 tested, 6.9% active. P. falciparum luciferase reporter growth, 96 h
#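 Two parasite generations (96 h, 37 C, 5% CO2) of compound exposure in infected erythrocytes (0.05% parasitemia, 2% hematocrit). Luciferase-reporter P. falciparum; decreased luminescence indicates inhibited growth, aimed at apicoplast-acting delayed death.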
# Pf growth 48h: Primary qHTS for delayed death inhibitors of the malarial parasite plastid, 48 hour incubation | P. falciparum luciferase growth in erythrocytes, 48 h | Potency, µM (doses to about 28.7 µM), without a hit: top-dose activity change, negative = inhibition, hits mostly inhibitors | 310,000 tested, 5.9% active | AID 504832, 2011
#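 Compounds are pin-transferred into medium, infected erythrocytes (2% hematocrit, 0.1% parasitemia final) are added, and plates sit one parasite generation at 37 C in 5% CO2. Detection reagent is then added and luminescence measured.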
# * = called active by the depositor; i = inactive; ? = inconclusive; nt = no result given; [ ] = remark or other dose. Only some compounds are listed: those with a hit (about 11% of all), similar ones and a draw of the others. The call rests on the fitted dose curve; in most records, active means well fitted curve in the direction sought with a large enough effect; inconclusive means small, poorly fitted or top-dose-only effect, or another doubt; inactive means no such curve, though single readings can be large; an effect the other way counts as inactive or inconclusive. Unless noted, on the % scale 0 is the no-effect control and ±100 the full control effect; potency means the concentration at half of the fitted maximal effect.
SMILES,AMA1-RON2 inh,HCV inh,Pf growth 96h,Pf growth 48h
COCCn1c(SCC(=O)N2CCCC2)nc2c([nH]c3ccccc32)c1=O,-9%,-10%,?,?
Cn1c(=O)c2c(nc(NCc3ccc4c(c3)OCO4)n2Cc2ccccc2)n(C)c1=O,3%,?,-21%,13µM*
COCCN(CC(=O)Nc1ccccc1C(F)(F)F)C(=O)c1ccc(-n2cccn2)cc1,10%,11%,-7%,-24%
CCc1ccc(O)c(N=Cc2ccccc2O)c1,30%,2%,nt,?
COc1ccccc1NC(=O)N1CCCC1C(=O)NCc1ccccc1Cl (stereo unspecified),-2%,-3%,-17%,14%
Cc1cccc(NC(=O)Nc2ccc(Oc3c(F)c(F)c(F)c(F)c3F)cc2)c1,6%,29%,7.4µM*,?
CCOC(=O)c1c(-c2ccccc2)csc1NC(=O)c1cc2ccccc2oc1=O,1%,14%,13µM*,12%
COc1ccc(-c2csc3ncnc(N4CCN(c5cccc(OC)c5)CC4)c23)cc1,-17%,-16%,?,?
Clc1cccc2c1Sc1ccccc1CC2N1CCNCC1 (stereo unspecified),-16%,10µM*,10µM*,?
CCN(CC)CCNC(=O)c1ccc(NC(=O)c2cn(-c3ccccc3)nc2-c2cccs2)cc1,-6%,11µM*,?,12µM*
Cc1ccc(-c2cc(C(=O)NCc3cnn(C)c3C)c3cc(Br)ccc3n2)cc1,-13%,?,?,2%
O=C(NC(=C(Cl)Cl)S(=O)(=O)c1ccc(Cl)cc1)c1ccccc1,-14%,?,9%,-9%
CCCCN1C(=S)NC[C@@H]1Cc1ccc(O)cc1,43%,13%,-10%,-1%
COC(=O)c1cccc(NC(=S)NCCC2=CCCCC2)c1,34%,13µM*,12µM*,20%
Cc1ccc(NC(=O)c2ccc(CSc3ccccn3)cc2)c(O)c1,0%,?,3.7µM*,1.5µM*
COc1ccc(CCNC(=O)CSc2nnc(-c3ccc(F)cc3)c3ccccc23)cc1OC,-3%,-10%,5.2µM*,9.3µM*
Cc1cc(C)n2nc(C(=O)Nc3ccc(S(=O)(=O)N4CCCC4)cc3)nc2n1,10%,?,2.3µM*,128%
O=S1(=O)NC(=NCC(c2ccco2)N2CCCCC2)c2ccccc21 (stereo unspecified),0%,15%,13µM*,?
CCOC(=O)C(NC(=O)c1ccccc1)(Nc1cc(C)on1)C(F)(F)F (stereo unspecified),?,-20%,5.2µM*,19%
Nc1c(C(=O)CSc2nccn2-c2cccc(F)c2)c(=O)[nH]c(=O)n1C1CC1,-1%,16%,?,?
Nc1ccc2c(c1)OC1(CCCC1)O2,-10%,?,4.1µM*,37%
COc1ccc(-n2nc3c(N4CCC(C(=O)NCc5ccco5)CC4)nnc(C)c3c2C)cc1,-3%,3%,45%,?
COc1ccccc1C(=O)Nc1ccc(S(=O)(=O)N2CCOCC2)cc1,10%,8%,18%,-21%
CC1CCCCN1S(=O)(=O)c1ccc(C(=O)Nc2nnc(-c3ccco3)o2)cc1 (stereo unspecified),92%,?,4.7µM*,?
COc1ccc(/C=C/c2c(-c3ccc(OC)cc3)sc3ccc(N4CCOCC4)cc23)cc1,-23%,-5%,?,?
SMILES,AMA1-RON2 inh,HCV inh,Pf growth 96h,Pf growth 48h
CCC(NS(=O)(=O)c1ccc(C)cc1)C(=O)N1CCOCCOCCOCCOCC1 (stereo unspecified),-2%,8%,47%,28%
NC(=O)NC(CC(=O)NCc1ccc2c(c1)OCO2)c1ccccc1Cl (stereo unspecified),8%,10%,22%,10%
CC1CCCCC1NC(=O)C1CCC(CNc2c(N3CCCCC3)c(=O)c2=O)CC1 (stereo unspecified),4%,9%,-18%,-7%
COC(=O)Nc1ccc([N+](=O)[O-])cc1OC,-13%,1%,i,26%
O=C(NC1CCCCCC1)C(=S)NCc1ccccc1,65%,17%,?,21%
Cc1noc(C)c1S(=O)(=O)N1CCC(C(=O)N2CCN(Cc3ccc4c(c3)OCO4)CC2)CC1,-3%,?,5.9µM*,?
CC(=O)Nc1cccc(C(=O)OC(C(=O)c2ccc(C)cc2)c2ccccc2)c1 (stereo unspecified),-6%,?,78%,1.5µM*
Cc1ccc(C2CC(c3ccccc3)n3ncnc3N2)cc1 (stereo unspecified),-4%,-3%,13µM*,-2%
CCOc1ccc(S(=O)(=O)NCc2ccc(F)cc2)c2cccnc12,13%,-3%,6.6µM*,0%
CC(C)N1CCc2c(sc(NC(=O)c3ccc(C(=O)c4ccccc4)cc3)c2C(N)=O)C1,?,?,?,13µM*
Cc1cc(C(=O)NNC(=O)c2ccccc2[N+](=O)[O-])c(C)o1,2%,37%,8%,29%
COc1ccc(COCC(O)CN(Cc2ccccc2)C(C)C)cc1OC (stereo unspecified),3%,-4%,10%,20%
CN(C)CCCN(C(=O)c1cc(-c2cccs2)nc2ccccc12)c1nc2ccc(F)cc2s1,?,?,2.1µM*,3.3µM*
O=P(c1ccccc1)(c1ccccc1)c1nc(-c2ccc(Cl)cc2)oc1N1CCOCC1,-12%,10µM*,1%,10µM*
CCC(C)NS(=O)(=O)c1ccc(F)c(C(=O)Nc2c(F)cc(F)cc2Br)c1 (stereo unspecified),-1%,-20%,0%,?
Cn1c(=O)n(C)c2cc([N+](=O)[O-])c(N3CCN(C(=O)c4ccccc4Cl)CC3)cc21,-5%,?,?,-29%
CCOC(=O)c1cc(-c2ccccc2)sc1NC(=O)CC(C)C,14%,-15%,7.4µM*,?
CC1Cc2ccccc2N1S(=O)(=O)c1cccc(C(=O)NC2CC2)c1 (stereo unspecified),3%,-30%,?,nt
CCOC(=O)c1nn(-c2ccccc2)c(C#N)c1NC(=O)c1nn(CC)cc1Br,-7%,?,-6%,?
Cc1ccccc1Cn1c(=N)n(CC(=O)c2ccco2)c2ccccc21,0%,?,15µM*,?
Cc1ccc(-n2[nH]c(C)c(C=Nc3cc(C)ccn3)c2=O)cc1,-8%,11%,7.4µM*,35%
O=C(CCCn1c(=O)[nH]c2cc(Cl)ccc2c1=O)NCCCN1CCN(c2ccc(F)cc2)CC1,-5%,7.9µM*,13%,?
NS(=O)(=O)c1ccc(N2N=C(c3ccccc3)CC2c2ccccc2)cc1 (stereo unspecified),-9%[2.32 µM],?,9.3µM*,-24%
